# A selection: hits, their analogues and other compounds. The true share with any hit is near 18%.
# CtBP-E1A inh – inhibitors of CtBP/E1A interaction. activity change, % (concentration not given with the values). AID 651724. AlphaScreen GST-E1A/His-CtBP binding, 1536-well; active compounds read low. 340,000 compounds, 0.49% hits; in the data active = activity change below about -65%; inconclusive = mostly about -30% to -63%
#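 Protein mix (5X: 125 nM each GST-E1A, His-CtBP) was incubated with pinned compound 2 h at 37 deg C in dark, in 50 mM Tris pH 8.0 buffer with 300 mM NaCl. Glutathione donor and nickel acceptor beads followed; AlphaScreen signal read after 1 h.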
# DT40 TDP1 CPT – growth inhibition of DT40 Tdp1-/-;hTDP1 cells with camptothecin (screen for TDP1 inhibitors). 420,000 compounds, 12% hits. chicken DT40 Tdp1-/-;hTDP1 cells + 20 nM CPT, ATP luminescence, 48 h. Potency, µM (titrated, usually from 46.2 µM), without a hit: top-dose activity change, negative = growth inhibition, hits mostly inhibitors; also: potency is read from the fitted curve at half-maximal effect; nearly all actives have a fitted effect of over 55% in size
#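 Chicken DT40 Tdp1-/- cells stably complemented with human TDP1 were seeded at 400 cells/well in medium containing 20 nM camptothecin, exposed to pin-transferred compounds, and grown at 37 °C for at least 48 hr. Viability was read as ATP luminescence.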
# IL1B secr inh – inflammasome signaling inhibition, IL-1 beta readout; THP-1 LPS/ATP IL-1B secretion, AlphaLISA, 16 h; active compounds read low; activity change, % at 57.5 µM; 360,000 compounds, 4.7% hits; AID 743279; in the data active = activity change below about -50%; inconclusive = mostly about -30% to -49%
#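 Secreted IL-1B measured by AlphaLISA bead assay after 16 h compound exposure of THP-1 cells; compounds (final up to 57.5 uM) added 1 h before LPS (250 ng/mL) and ATP (1.25 mM) stimulation; lower signal means less secretion.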
# DT40 TDP1 no CPT – qHTS for Inhibitors of human tyrosyl-DNA phosphodiesterase 1 (TDP1): qHTS in cells in absence of CPT. DT40 Tdp1-/- hTDP1 cells, no CPT, ATP luminescence, 48 h. 420,000 compounds, 15% hits. Potency, µM (top dose mostly 46.2 µM), for inactives: at the top dose activity change, negative = growth inhibition, usual class: inhibitors; also: potency is read from the fitted curve at half-maximal effect; nearly all actives have a fitted effect of over 55% in size
#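 Luminescent ATP content (CellTiter-Glo) served as the growth readout. Knockout chicken DT40 cells expressing human TDP1 were exposed to compounds without camptothecin for a minimum 48 hr at 37 °C.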
# TDP1 inh – inhibitors of human tyrosyl-DNA phosphodiesterase TDP1; recombinant TDP1, AlphaScreen DNA substrate cleavage; AID 485290; Q9NUW8; Potency, µM (top dose mostly 130 µM), without a hit: at the top dose activity change, negative = inhibition, most hits filed as inhibitors; 350,000 compounds, 0.28% hits; also: potency is read from the fitted curve at half-maximal effect; nearly all actives have a fitted effect of over 40% in size
#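 AlphaScreen read-out: signal falls as enzyme removes the 3' tyrosine-FITC from a 5'-biotinylated DNA oligo (15 nM, 5 min, RT). Enzyme was E. coli-made recombinant Tdp1 at 1 nM, exposed to compound for 15 min beforehand; beads 10 ug/ml, 10 min.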
# Six1-Eya2 inh – inhibitors of human Six1/Eya2 interaction; Q15475+O00167; AlphaScreen GST-Six1/His-Eya2 binding, biochemical; active compounds read low; activity change, % (no concentration beside the values); 360,000 compounds, 0.56% hits; in the data active = activity change below about -65%; inconclusive = mostly about -30% to -63%
# Target sequence (O00167 whole entry, looked up): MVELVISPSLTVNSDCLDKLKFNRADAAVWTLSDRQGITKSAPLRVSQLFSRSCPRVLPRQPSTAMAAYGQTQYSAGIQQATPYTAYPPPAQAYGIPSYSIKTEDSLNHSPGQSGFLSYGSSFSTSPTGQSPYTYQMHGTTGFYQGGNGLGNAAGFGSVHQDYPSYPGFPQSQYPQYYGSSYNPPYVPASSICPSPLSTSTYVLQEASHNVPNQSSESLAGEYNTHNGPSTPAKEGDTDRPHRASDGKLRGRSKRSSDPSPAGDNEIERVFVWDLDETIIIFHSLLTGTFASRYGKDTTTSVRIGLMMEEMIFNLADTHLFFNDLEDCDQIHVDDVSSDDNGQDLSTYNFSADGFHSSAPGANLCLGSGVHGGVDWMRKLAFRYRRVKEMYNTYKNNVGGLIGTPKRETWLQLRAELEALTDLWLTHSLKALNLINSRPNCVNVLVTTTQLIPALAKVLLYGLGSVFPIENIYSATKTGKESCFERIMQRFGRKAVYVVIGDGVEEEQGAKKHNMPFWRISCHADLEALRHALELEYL
# Target sequence (Q15475 whole entry, looked up): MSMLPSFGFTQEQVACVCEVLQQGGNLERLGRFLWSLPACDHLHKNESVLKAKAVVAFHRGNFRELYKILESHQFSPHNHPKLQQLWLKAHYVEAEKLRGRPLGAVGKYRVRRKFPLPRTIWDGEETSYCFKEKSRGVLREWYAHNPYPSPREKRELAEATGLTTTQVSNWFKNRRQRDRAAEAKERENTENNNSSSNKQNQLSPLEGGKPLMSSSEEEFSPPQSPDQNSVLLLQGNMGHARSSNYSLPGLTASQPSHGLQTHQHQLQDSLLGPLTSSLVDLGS
#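 GST-Six1 + His-Eya2 (5X stock: 250/500 nM); Tris pH 8.0, 300 mM NaCl, 0.05% BSA, 0.02% Tween 20; GSH donor/Ni acceptor beads; 1 h 37 °C dark; AlphaScreen readout.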
# Active calls of the source: *; ? = inconclusive; · = not tested or not shown; [ ] = another dose, or the depositor's remark. Unless noted, calls follow the shape of the dose curve; as a rule, active = well fitted curve in the direction sought with a large enough effect; inconclusive = small, poorly fitted or top-dose-only effect, or another doubt; inactive = no such curve, though single readings can be large; an effect the other way counts as inactive or inconclusive. % is scaled to controls: 0 for no effect and ±100 for the full control effect.
SMILES,CtBP-E1A inh,DT40 TDP1 CPT,IL1B secr inh,DT40 TDP1 no CPT,TDP1 inh,Six1-Eya2 inh
COc1ccc(NC(=O)COC(=O)c2ccc(C)c(S(=O)(=O)N3CCCCC3)c2)cc1,-7,?,0,?,40µM*,-10
CCCCNC(=O)C1(C)CCCCN1C(=O)c1oc2ccccc2c1C (configuration not stated),8,15µM*,21,10µM*,·,2
CN(C)c1ccc(CN(C(=O)c2ccco2)C2CCS(=O)(=O)C2)cc1 (configuration not stated),0,-2%,-8,-1%,-1%,-1
Cc1cc(SCC(=O)Nc2ccc(O)cc2)n2ncc(-c3ccccc3)c2n1,-9,-30%,-51*,-2%,0%,-9
COc1cc(NC(=O)c2ccc(C)cc2C)ccc1NC(=O)c1cccs1,-11,-7%,-63*,-17%,3%[0.0935 µM],-14
Cc1ccc(C(C)C)c(OCC(O)CN(C)Cc2ccccc2)c1 (configuration not stated),6,23µM*,-85*,?,·,6
COc1cccc(NC(=O)/C=C/c2ccc(S(=O)(=O)N3CCOCC3)cc2)c1,-13,18µM*,-8,?,4%,-20
O=C(NCCCN1CCN(Cc2ccccc2)CC1)c1nnc(Cc2c(F)cccc2Cl)o1,2,-11%,3,-29%,-2%,-1
O=[N+]([O-])c1ccc(Oc2cnc3ccccc3n2)cc1,-1,0%,-1,?,4%,2
Cc1ccc(P(=O)(c2ccc(C)cc2)[C@@H](NC(c2ccccc2)c2ccccc2)c2ccccc2)cc1,-11,18µM*,0,13µM*,·,-21
NS(=O)(=O)c1cccc(NC(=O)CN2CCc3ccccc32)c1,0,?,33,-2%,5%,-18
CS(=O)(=O)c1ccc(C(=O)Nc2ccc(S(=O)(=O)N3CCCCC3)cc2)cc1,3,?,3,?,7%,3
CCCCN(CCCC)C(=O)CSc1nnc(-c2cc(OC)c(OC)c(OC)c2)o1,-4,18µM*,-54*,14µM*,3%,-9
O=C1N[C@@H](Cc2c[nH]c3ccccc23)C(=O)N[C@H]1Cc1c[nH]c2ccccc12,·,-18%[9.04 µM],·,-17%[9.04 µM],7%,·
O=C(NC(C(=O)N/N=C/c1c2ccccc2cc2ccccc12)c1n[nH]c(=O)c2ccccc12)c1ccccc1 (configuration not stated),-22,8.2µM*,?,10µM*,9%,-3
CCc1ccc(N2CCN(S(=O)(=O)CC34CCC(CC3=O)C4(C)C)CC2)cc1 (configuration not stated),-4,-53%,-67*,21µM*,·,3
C(#Cc1ccccc1)C[N+]1(CC#Cc2ccccc2)CCCCC1,-1,1.8µM*,-86*,1.5µM*,8%,-1
CN(C)c1cccc(C(=O)N2CCC(c3ccncc3)CC2)c1,·,21µM*,·,-75%,7%,·
Cn1nc(C(C)(C)C)cc1C(=O)N1CCCCC1c1cc(C(=O)NCc2ccccc2)no1 (configuration not stated),0,10µM*,0,10µM*,·,2
Cc1cccc(C(=O)NCc2nnc(SCC(=O)NC3=NCCS3)n2C)c1,16,?,-10,16µM*,0%,9
CC12CC3(C)CC(C)(C1)CC(C(=O)NCC(=O)O)(C2)C3,6,5%,4,-6%,0%,8
O=C(c1cccs1)N1C[C@@H](n2cc(-c3ccc(F)cc3)nn2)[C@H](O)C[C@@H]1c1ccc(Cl)cc1,5,13µM*,-16,23µM*,·,5
O=C(CCSCc1cccc(F)c1)NCCc1ccccc1,-8,2%,1,-12%,8%,-14
Cc1ccc(-c2csc3nc(CN(C)Cc4ccccc4)[nH]c(=O)c23)cc1,0,?,31,26µM*,3%,2
COc1cccc(-n2c(-c3ccco3)nc3c(cnn3-c3ccccc3C)c2=O)c1,·,21µM*,·,18µM*,7%,·
SMILES,CtBP-E1A inh,DT40 TDP1 CPT,IL1B secr inh,DT40 TDP1 no CPT,TDP1 inh,Six1-Eya2 inh
COc1cc2c(C(=O)N3CCN(c4cc(Cl)ccc4C)CC3)cn(CC(C)C)c(=O)c2cc1OC,·,?,·,-18%,6%,·
CC(C)Sc1ncc(Cl)c(C(=O)Nc2nnc(C(C)C)s2)n1,·,-21%,·,-10%,0%,·
CCOC(=O)C1CCCN(C(=O)c2cc3c(=O)n(C)c4ccccc4c3s2)C1 (configuration not stated),·,?,·,?,7%,·
Cc1ccc2oc(=O)c3cnn(CC(=O)N4CCN(c5ccccc5F)CC4)c3c2c1,·,?,·,21µM*,1%,·
COc1ccc(NC(=O)CN(C)CC(=O)c2[nH]c(C)c(C(C)=O)c2C)cc1,8,?,11,?,2%,-12
CCOC(=O)C1=CN(CC)S(=O)(=O)NC1CCc1ccccc1 (configuration not stated),-16,-14%,-8,-30%,-3%[56.1 µM],17
COc1ccc(/C=C/C(=O)OCC(=O)NC2CCCC(C)C2C)cc1 (configuration not stated),-6,-28%,15,-29%,0%,5
CCc1ccc(OCC2c3cc(OC)c(OC)cc3CCN2C(=S)NC)cc1 (configuration not stated),-20,?,0,?,3%,0
CC(C)c1ccc(NC(=O)c2ccc(F)c(S(=O)(=O)N3CCCC3)c2)cc1,·,10µM*,·,?,8%,·
O=C(Nc1cccc(NC(=O)c2cccs2)c1)c1ccc(F)cc1,-5,?,-61*,?,·,-5
COc1cc(C(=O)N(Cc2ccc(C)o2)C2CCS(=O)(=O)C2)cc(OC)c1OC (configuration not stated),-3,-1%,22,14%,4%,1
CCOC(=O)N1CCN(C(=O)/C=C/c2c(C)nn(-c3ccc(F)cc3)c2Cl)CC1,4,?,0,13µM*,0%,-2
Cc1nc2ccc(F)cc2cc1C(=O)NCc1ccco1,9,-25%,-16,-22%,6%,0
Cc1ncoc1C(=O)NCc1nc(-c2cccc(NC(=O)c3ccccn3)c2)oc1C,·,-6%[9.04 µM],·,?,·,·
O=C1C=C(c2cccc(CO)c2)C[C@@H](c2ccc(F)cc2)C1,-1,-28%,-3,-27%,0%,5
COC(=O)[C@H](Cc1ccccc1)NC(=O)NCc1ccc(S(N)(=O)=O)cc1,5,4%,19,?,1%,6
CC(CN1CCOCC1)OC(=O)C1COc2ccccc2O1 (configuration not stated),9,6%,0,13%,1%,3

# From PubChem BioAssay
